Assay results: article PMC7862700, “An all-to-all approach to the identification of sequence-specific readers for epigenetic DNA modifications on cytosine”

How the values were obtained:
Assay in all cases: DAPPL (digital affinity profiling via proximity ligation, sequencing); 10 mM Tris-HCl pH 7.5, 50 mM NaCl, 1 mM DTT, 4% glycerol, room temperature, 30 min; GST-TFs on glutathione beads, 16-mer random dsDNA library, 0.1% formaldehyde crosslink after washing; high values mean tight binding
Conditions in all cases: protein: recombinant; tags: N-terminal GST; dsDNA, one strand shown
FEV = target: T1, FEV (Homo sapiens, UniProt Q99581 1-238)
T1 sequence: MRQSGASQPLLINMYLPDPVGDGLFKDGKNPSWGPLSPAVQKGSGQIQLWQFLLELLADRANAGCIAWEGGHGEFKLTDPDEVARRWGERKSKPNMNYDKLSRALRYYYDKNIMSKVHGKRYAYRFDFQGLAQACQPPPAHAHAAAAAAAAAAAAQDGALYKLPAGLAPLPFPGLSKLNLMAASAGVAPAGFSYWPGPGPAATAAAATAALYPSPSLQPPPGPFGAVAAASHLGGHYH
In short: (§1)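 After expression in yeast as GST fusions, human transcription factors were bound to glutathione beads, DNA-barcoded and mixed with a tag-only sample. The pools were incubated with 200 nmole of a 16-mer random double-stranded DNA library in Tris/NaCl/DTT/glycerol buffer (30 min, room temperature), washed and crosslinked with 0.1% formaldehyde. Proximity ligation with BsaI/T4 ligase ran for 1 h at 37 °C, before PCR amplification and sequencing on an Illumina NextSeq500. Binding signal is a hexamer's read frequency for a factor divided by its frequency for the tag-only sample.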

ETV5 = ETV5 (Homo sapiens, UniProt P41161 1-510)
In short: as §1

SPIC = target: T2, SPIC (Homo sapiens, UniProt Q8N5J4 1-248)
T2 sequence: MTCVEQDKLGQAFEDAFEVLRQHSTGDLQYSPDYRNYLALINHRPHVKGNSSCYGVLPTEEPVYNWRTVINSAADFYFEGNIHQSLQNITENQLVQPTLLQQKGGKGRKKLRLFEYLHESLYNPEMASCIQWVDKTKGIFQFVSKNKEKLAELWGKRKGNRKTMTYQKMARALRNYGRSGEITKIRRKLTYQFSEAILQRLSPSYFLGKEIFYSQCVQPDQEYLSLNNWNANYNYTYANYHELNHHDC
In short: as §1

ELF4 = ELF4 (Homo sapiens, UniProt Q99607 1-663)
In short: as §1

ELK4 = target: T3, ELK4 (Homo sapiens, UniProt P28324-2 1-405)
T3 sequence: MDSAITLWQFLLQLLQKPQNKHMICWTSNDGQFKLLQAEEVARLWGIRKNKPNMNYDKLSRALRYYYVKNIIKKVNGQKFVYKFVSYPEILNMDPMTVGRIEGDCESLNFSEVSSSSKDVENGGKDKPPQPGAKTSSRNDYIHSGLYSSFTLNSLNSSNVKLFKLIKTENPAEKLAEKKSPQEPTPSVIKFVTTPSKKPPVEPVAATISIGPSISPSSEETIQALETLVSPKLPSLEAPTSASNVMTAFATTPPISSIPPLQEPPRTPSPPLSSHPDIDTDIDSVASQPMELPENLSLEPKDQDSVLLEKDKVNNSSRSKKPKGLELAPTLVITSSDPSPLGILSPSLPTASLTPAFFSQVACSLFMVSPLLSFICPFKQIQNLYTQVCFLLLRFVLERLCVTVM
In short: as §1

ETV2 = target: T4, ETV2 (Homo sapiens, UniProt O00321 1-342)
T4 sequence: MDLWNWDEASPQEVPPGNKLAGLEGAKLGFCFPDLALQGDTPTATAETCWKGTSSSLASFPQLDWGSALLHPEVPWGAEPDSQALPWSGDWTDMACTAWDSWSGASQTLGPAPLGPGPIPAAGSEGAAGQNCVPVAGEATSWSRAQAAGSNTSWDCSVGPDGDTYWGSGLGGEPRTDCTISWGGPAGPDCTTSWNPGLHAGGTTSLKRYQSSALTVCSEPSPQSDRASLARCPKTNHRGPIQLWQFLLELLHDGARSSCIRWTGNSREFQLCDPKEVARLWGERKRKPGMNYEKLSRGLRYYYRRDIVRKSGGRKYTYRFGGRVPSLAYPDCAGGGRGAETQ
In short: as §1

ELF3 = target: T5, ELF3 (Homo sapiens, UniProt P78545 1-371)
T5 sequence: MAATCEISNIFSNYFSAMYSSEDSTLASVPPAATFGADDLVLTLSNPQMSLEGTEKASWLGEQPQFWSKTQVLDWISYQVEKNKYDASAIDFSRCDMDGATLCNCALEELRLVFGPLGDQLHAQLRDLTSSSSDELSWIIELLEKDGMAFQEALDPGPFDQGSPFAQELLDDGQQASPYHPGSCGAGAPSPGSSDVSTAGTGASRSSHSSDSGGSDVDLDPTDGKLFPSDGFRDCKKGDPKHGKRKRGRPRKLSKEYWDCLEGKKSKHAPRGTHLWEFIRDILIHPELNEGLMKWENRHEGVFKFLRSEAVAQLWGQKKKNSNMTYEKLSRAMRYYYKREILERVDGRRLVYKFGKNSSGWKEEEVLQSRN
In short: as §1

ETV1 = ETV1 (Homo sapiens, UniProt P50549 1-477)
In short: as §1

ETV3L = target: T6, ETV3L (Homo sapiens, UniProt Q6ZN32 1-361)
T6 sequence: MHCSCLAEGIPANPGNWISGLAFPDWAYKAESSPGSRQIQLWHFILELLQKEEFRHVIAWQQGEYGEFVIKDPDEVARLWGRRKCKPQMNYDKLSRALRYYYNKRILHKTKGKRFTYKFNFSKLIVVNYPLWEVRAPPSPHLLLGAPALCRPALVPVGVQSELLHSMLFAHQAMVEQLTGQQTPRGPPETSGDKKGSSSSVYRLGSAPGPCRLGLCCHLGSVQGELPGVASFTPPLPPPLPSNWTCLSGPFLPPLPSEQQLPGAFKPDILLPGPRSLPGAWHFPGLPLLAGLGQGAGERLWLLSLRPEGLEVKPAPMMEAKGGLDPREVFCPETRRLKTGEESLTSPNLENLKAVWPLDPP
In short: as §1

ETS2 = target: T7, ETS2 (Homo sapiens, UniProt P15036 1-469)
T7 sequence: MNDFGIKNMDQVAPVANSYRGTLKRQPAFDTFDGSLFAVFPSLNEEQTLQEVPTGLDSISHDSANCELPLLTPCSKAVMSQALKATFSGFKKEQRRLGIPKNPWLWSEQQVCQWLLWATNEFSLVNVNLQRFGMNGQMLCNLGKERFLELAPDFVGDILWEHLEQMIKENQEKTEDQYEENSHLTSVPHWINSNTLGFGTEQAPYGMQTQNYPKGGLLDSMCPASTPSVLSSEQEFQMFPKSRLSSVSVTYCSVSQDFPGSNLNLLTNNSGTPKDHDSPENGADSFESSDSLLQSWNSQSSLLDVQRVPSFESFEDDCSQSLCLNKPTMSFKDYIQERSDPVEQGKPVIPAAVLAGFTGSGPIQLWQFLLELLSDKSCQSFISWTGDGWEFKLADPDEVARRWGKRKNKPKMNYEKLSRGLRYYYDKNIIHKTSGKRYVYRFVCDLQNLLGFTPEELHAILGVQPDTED
In short: as §1

SPDEF = target: T8, SPDEF (Homo sapiens, UniProt O95238 1-335)
T8 sequence: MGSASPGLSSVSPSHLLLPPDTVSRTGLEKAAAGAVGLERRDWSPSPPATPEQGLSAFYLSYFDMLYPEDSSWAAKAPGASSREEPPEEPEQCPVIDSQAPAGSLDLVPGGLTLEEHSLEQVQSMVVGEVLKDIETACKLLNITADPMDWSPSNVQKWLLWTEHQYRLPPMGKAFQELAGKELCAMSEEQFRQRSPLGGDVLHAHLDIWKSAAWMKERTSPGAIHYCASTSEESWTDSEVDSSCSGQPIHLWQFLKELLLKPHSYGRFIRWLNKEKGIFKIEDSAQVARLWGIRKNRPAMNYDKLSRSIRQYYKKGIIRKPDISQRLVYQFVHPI
In short: as §1

ETV7 = target: T9, ETV7 (Homo sapiens, UniProt Q9Y603 1-341)
T9 sequence: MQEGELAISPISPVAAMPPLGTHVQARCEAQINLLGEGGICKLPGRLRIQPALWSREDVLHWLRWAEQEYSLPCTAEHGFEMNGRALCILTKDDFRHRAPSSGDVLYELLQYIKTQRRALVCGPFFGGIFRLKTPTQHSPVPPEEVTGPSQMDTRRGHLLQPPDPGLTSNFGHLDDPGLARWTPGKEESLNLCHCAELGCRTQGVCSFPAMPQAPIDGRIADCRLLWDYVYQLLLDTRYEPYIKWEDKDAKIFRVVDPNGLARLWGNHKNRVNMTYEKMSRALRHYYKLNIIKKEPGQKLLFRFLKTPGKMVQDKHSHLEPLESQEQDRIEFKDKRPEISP
In short: as §1

ELF5 = target: T10, ELF5 (Homo sapiens, UniProt Q9UKW6-2 1-255)
T10 sequence: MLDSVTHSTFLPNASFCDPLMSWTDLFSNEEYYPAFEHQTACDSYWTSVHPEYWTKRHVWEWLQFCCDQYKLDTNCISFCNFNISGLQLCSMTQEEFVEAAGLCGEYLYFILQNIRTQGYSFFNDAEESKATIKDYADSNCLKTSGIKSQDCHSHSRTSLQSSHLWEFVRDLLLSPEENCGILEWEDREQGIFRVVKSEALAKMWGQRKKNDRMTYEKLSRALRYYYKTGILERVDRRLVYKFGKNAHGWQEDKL
In short: as §1

ETV3 = target: T11, ETV3 (Homo sapiens, UniProt P41162-2 1-143)
T11 sequence: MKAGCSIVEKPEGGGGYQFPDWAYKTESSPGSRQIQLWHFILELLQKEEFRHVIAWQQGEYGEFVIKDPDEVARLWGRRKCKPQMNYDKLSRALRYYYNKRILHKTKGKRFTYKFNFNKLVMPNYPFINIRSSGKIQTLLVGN
In short: as §1

ETV6 = ETV6 (Homo sapiens, UniProt P41212 1-452)
In short: as §1

ERF = target: T12, ERF (Homo sapiens, UniProt P50548 1-548)
T12 sequence: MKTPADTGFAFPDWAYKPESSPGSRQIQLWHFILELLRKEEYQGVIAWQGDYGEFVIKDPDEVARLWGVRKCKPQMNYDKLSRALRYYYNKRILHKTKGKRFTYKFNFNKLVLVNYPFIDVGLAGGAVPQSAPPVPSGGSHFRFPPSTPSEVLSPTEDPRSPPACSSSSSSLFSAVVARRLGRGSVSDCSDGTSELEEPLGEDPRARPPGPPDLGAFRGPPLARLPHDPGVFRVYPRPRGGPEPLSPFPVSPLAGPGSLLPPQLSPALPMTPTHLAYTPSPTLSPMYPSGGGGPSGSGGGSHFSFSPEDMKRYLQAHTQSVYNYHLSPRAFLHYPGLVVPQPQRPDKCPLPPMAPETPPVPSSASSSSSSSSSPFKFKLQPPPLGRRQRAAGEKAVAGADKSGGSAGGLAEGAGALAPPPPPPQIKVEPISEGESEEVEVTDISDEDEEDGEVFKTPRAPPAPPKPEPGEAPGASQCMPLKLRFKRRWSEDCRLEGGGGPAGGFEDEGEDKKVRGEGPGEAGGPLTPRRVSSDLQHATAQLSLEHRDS
In short: as §1

Chain of ETV6 (P41212 whole entry): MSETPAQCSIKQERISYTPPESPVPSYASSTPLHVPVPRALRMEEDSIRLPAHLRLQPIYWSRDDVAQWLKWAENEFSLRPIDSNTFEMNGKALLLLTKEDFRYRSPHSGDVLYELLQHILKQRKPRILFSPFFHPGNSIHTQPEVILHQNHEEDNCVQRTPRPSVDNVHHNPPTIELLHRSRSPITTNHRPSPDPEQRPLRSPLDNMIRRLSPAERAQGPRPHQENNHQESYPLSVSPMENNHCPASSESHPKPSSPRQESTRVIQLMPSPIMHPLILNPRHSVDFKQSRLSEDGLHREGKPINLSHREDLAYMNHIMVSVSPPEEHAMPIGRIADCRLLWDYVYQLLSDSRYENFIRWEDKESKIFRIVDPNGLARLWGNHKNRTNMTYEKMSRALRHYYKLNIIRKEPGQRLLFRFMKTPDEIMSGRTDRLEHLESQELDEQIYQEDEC
Chain of ETV5 (P41161 whole entry): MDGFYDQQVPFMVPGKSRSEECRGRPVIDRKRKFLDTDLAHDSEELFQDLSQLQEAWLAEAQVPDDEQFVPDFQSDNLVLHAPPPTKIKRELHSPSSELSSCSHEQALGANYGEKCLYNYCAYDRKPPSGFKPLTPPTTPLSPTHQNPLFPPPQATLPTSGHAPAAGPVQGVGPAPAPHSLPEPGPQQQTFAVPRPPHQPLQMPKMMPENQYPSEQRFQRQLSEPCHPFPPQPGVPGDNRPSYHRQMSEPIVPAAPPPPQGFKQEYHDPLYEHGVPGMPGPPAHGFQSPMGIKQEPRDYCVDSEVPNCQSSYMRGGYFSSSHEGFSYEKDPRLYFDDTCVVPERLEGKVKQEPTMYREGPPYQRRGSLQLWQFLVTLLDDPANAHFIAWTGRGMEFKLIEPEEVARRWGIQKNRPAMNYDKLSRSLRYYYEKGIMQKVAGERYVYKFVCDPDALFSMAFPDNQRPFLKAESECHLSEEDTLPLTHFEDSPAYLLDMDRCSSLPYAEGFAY
Chain of ETV1 (P50549 whole entry): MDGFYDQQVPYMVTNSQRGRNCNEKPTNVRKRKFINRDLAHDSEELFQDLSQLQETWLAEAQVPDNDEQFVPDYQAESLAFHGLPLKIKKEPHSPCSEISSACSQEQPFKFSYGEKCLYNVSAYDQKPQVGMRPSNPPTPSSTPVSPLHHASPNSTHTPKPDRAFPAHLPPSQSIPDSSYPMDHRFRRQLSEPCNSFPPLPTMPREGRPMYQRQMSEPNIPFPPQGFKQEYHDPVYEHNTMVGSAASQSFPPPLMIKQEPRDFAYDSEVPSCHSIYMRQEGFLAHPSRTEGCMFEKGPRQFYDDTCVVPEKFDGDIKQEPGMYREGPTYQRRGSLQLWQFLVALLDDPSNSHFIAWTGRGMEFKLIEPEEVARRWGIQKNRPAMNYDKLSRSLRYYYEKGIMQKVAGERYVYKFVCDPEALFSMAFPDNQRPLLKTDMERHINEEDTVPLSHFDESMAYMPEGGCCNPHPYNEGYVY
Chain of ELF4 (Q99607 whole entry): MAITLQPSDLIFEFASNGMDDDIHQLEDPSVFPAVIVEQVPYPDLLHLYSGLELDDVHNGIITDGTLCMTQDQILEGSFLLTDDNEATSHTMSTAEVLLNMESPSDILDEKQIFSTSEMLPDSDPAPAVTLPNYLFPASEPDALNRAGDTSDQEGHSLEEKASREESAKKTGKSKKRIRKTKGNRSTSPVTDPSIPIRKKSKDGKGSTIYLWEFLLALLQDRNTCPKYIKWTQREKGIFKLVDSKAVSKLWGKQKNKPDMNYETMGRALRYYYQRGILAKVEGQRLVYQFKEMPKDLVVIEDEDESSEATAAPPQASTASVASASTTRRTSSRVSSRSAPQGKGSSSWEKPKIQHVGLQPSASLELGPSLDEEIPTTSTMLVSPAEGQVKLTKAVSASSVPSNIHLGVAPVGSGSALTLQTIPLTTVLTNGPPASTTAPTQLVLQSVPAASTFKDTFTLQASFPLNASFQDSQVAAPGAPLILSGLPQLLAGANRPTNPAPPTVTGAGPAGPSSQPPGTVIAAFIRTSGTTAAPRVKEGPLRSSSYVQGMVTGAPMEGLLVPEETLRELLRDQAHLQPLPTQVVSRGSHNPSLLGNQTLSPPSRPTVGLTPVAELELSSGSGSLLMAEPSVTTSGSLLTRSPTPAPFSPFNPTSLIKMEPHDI

TGCCCT
binding signal (FEV): 1.18 fold enrichment (6-mer frequency, TF over GST control) | binding signal (ETV5): 1.11 fold enrichment (6-mer frequency, TF over GST control) | binding signal (SPIC): 1.2 fold enrichment (6-mer frequency, TF over GST control) | binding signal (ELF4): 1.12 fold enrichment (6-mer frequency, TF over GST control) | binding signal (ELK4): 1.25 fold enrichment (6-mer frequency, TF over GST control) | binding signal (ETV2): 1.13 fold enrichment (6-mer frequency, TF over GST control) | binding signal (ELF3): 1.27 fold enrichment (6-mer frequency, TF over GST control) | binding signal (ETV1): 1.08 fold enrichment (6-mer frequency, TF over GST control) | binding signal (ETV3L): 1.11 fold enrichment (6-mer frequency, TF over GST control) | binding signal (ETS2): 1.21 fold enrichment (6-mer frequency, TF over GST control) | binding signal (SPDEF): 1.15 fold enrichment (6-mer frequency, TF over GST control) | binding signal (ETV7): 1.08 fold enrichment (6-mer frequency, TF over GST control) | binding signal (ELF5): 1 fold enrichment (6-mer frequency, TF over GST control) | binding signal (ETV3): 1.1 fold enrichment (6-mer frequency, TF over GST control) | binding signal (ETV6): 1.15 fold enrichment (6-mer frequency, TF over GST control)

TGTGCA
binding signal (FEV): 1.1 fold enrichment (6-mer frequency, TF over GST control) | binding signal (ETV5): 1.15 fold enrichment (6-mer frequency, TF over GST control) | binding signal (SPIC): 1.38 fold enrichment (6-mer frequency, TF over GST control) | binding signal (ELF4): 1.11 fold enrichment (6-mer frequency, TF over GST control) | binding signal (ELK4): 1.09 fold enrichment (6-mer frequency, TF over GST control) | binding signal (ETV2): 1.01 fold enrichment (6-mer frequency, TF over GST control) | binding signal (ELF3): 1.09 fold enrichment (6-mer frequency, TF over GST control) | binding signal (ETV1): 1.05 fold enrichment (6-mer frequency, TF over GST control) | binding signal (ERF): 1.21 fold enrichment (6-mer frequency, TF over GST control) | binding signal (ETV3L): 1.06 fold enrichment (6-mer frequency, TF over GST control) | binding signal (ETS2): 1.16 fold enrichment (6-mer frequency, TF over GST control) | binding signal (SPDEF): 1.14 fold enrichment (6-mer frequency, TF over GST control) | binding signal (ETV3): 1.08 fold enrichment (6-mer frequency, TF over GST control) | binding signal (ETV6): 1 fold enrichment (6-mer frequency, TF over GST control)

CAAGGT
binding signal (FEV): 1.04 fold enrichment (6-mer frequency, TF over GST control) | binding signal (ETV5): 1.04 fold enrichment (6-mer frequency, TF over GST control) | binding signal (SPIC): 1 fold enrichment (6-mer frequency, TF over GST control) | binding signal (ELF4): 1.11 fold enrichment (6-mer frequency, TF over GST control) | binding signal (ELK4): 1.16 fold enrichment (6-mer frequency, TF over GST control) | binding signal (ETV2): 1.12 fold enrichment (6-mer frequency, TF over GST control) | binding signal (ELF3): 1.15 fold enrichment (6-mer frequency, TF over GST control) | binding signal (ETV1): 1.13 fold enrichment (6-mer frequency, TF over GST control) | binding signal (ETV3L): 1.12 fold enrichment (6-mer frequency, TF over GST control) | binding signal (ETS2): 1.11 fold enrichment (6-mer frequency, TF over GST control) | binding signal (SPDEF): 1.03 fold enrichment (6-mer frequency, TF over GST control) | binding signal (ETV7): 1.1 fold enrichment (6-mer frequency, TF over GST control) | binding signal (ETV3): 1.02 fold enrichment (6-mer frequency, TF over GST control) | binding signal (ETV6): 1.01 fold enrichment (6-mer frequency, TF over GST control)
